“And” between values parts separate entries of the source, which are not always exact repeats. Equal values may be shown once. This is part of a sample that, as a whole, favours compounds with a hit. Of some 83,000 tested, about 20% had one in any assay.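 Activity criterion: percent growth below 10, measured after cells in 96-well plates were exposed to a single compound concentration for 48 hours.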 Some compounds were tested as several samples or in several runs, with calls that do not always agree. The source made the active and inactive calls.

Test systems include MOLT-4 leukemia; SR leukemia; RPMI-8226 leukemia; OVCAR-8 ovarian; OVCAR-5 ovarian; OVCAR-4 ovarian; SK-OV-3 ovarian; IGROV1 ovarian; OVCAR-3 ovarian; HS 578T breast; NCI/ADR-RES ovarian; T-47D breast; BT-549 breast; MDA-MB-435 melanoma; SW-620 colon; MCF7 breast; HCT-116 colon; HCC-2998 colon; KM12 colon.
Assay in all cases: NCI-60 one-dose screen, 48 h (100 = growth as untreated, 0 = no growth, -100 = all killed)
Conditions in all cases: 10 µM unless noted

In the case of `C[C@]12CC[C@H](O)C[C@@H]1CC[C@@H]1[C@@H]2CC[C@]2(C)OC(=O)CC[C@@H]12`, the growth was 113% (inactive) in the experiment with MOLT-4 leukemia; 125% (inactive) with SR leukemia; 102% (inactive) in the experiment on RPMI-8226 leukemia; 85.6% (inactive) in the experiment on OVCAR-8 ovarian; 93.7% (inactive) with OVCAR-5 ovarian; 104% (inactive) with OVCAR-4 ovarian. Also, the growth in the experiment on SK-OV-3 ovarian is 85% (inactive); with IGROV1 ovarian, 93.1% (inactive); in the experiment on OVCAR-3 ovarian, 99% (inactive); in the experiment on HS 578T breast, 111% (inactive); with NCI/ADR-RES ovarian it was 101% (inactive); in the experiment on T-47D breast it was 63.6% (inactive). Also, the growth was 88.2% (inactive) with BT-549 breast; 102% (inactive) in the experiment with MDA-MB-435 melanoma; 115% (inactive) in the experiment with SW-620 colon; 96.8% (inactive) with MCF7 breast; 88.6% (inactive) with HCT-116 colon; 102% (inactive) with HCC-2998 colon.

For the molecule `Cc1ccc(P(=O)(O)O)cc1`, the growth was 116% (inactive) in the experiment with MOLT-4 leukemia; 97.9% (inactive) in the experiment with SR leukemia; 112% (inactive) in the experiment on RPMI-8226 leukemia; 110% (inactive) with OVCAR-8 ovarian; 114% (inactive) in the experiment on OVCAR-5 ovarian; 101% (inactive) in the experiment on OVCAR-4 ovarian. Moreover, the growth in the experiment on SK-OV-3 ovarian was 128% (inactive); in the experiment with IGROV1 ovarian, 111% (inactive); in the experiment on OVCAR-3 ovarian it was 118% (inactive); in the experiment with HS 578T breast, 97.7% (inactive); in the experiment with NCI/ADR-RES ovarian it was 106% (inactive); with T-47D breast it was 98.8% (inactive). Besides, the growth was 122% (inactive) with BT-549 breast; 107% (inactive) in the experiment on MDA-MB-435 melanoma; 105% (inactive) in the experiment on SW-620 colon; 98.6% (inactive) with MCF7 breast; 104% (inactive) in the experiment with HCT-116 colon; 103% (inactive) with HCC-2998 colon. The growth in the experiment on KM12 colon was 104% (inactive).

For the molecule `COc1ccc2c(c1)c(-c1nc(-c3c[nH]c4ncccc34)cs1)cn2CCCCN1CCOCC1`, the growth with MOLT-4 leukemia is -21% (active); with SR leukemia, -17.5% (active); in the experiment with RPMI-8226 leukemia, -5.6% (active); with OVCAR-8 ovarian it was 55.6% (inactive); in the experiment on OVCAR-5 ovarian, 58.3% (inactive); in the experiment on OVCAR-4 ovarian, 50.8% (inactive). In addition, the growth is 78.2% (inactive) with SK-OV-3 ovarian; 36.1% (inactive) in the experiment with IGROV1 ovarian; 58.3% (inactive) with OVCAR-3 ovarian; 44.8% (inactive) in the experiment on HS 578T breast; 63.3% (inactive) in the experiment on NCI/ADR-RES ovarian; 48% (inactive) in the experiment on T-47D breast. For the same molecule, the growth with BT-549 breast is 84.2% (inactive); in the experiment on MDA-MB-435 melanoma it was -59% (active); in the experiment on SW-620 colon, -63% (active); in the experiment with MCF7 breast, 18.1% (inactive); with HCT-116 colon, 32.5% (inactive); in the experiment on HCC-2998 colon, 26.7% (inactive).

`Cc1nc2ccccc2c(=O)n1-c1ccccc1F`: the growth in the experiment with MOLT-4 leukemia is 96.9% (inactive); in the experiment with SR leukemia, 108% (inactive); with RPMI-8226 leukemia, 102% (inactive); in the experiment with OVCAR-8 ovarian, 93.2% (inactive); with OVCAR-5 ovarian, 102% (inactive); with OVCAR-4 ovarian, 99.3% (inactive). Further, the growth with SK-OV-3 ovarian is 97.4% (inactive); in the experiment on IGROV1 ovarian it was 111% (inactive); with OVCAR-3 ovarian, 107% (inactive); in the experiment with HS 578T breast it was 100% (inactive); in the experiment on NCI/ADR-RES ovarian, 112% (inactive); with T-47D breast, 79.1% (inactive). Besides, the growth with BT-549 breast was 105% (inactive); with MDA-MB-435 melanoma, 102% (inactive); in the experiment on SW-620 colon, 105% (inactive); in the experiment on MCF7 breast it was 93.9% (inactive); in the experiment on HCT-116 colon, 98.7% (inactive); in the experiment on HCC-2998 colon, 108% (inactive). In addition, the growth in the experiment on KM12 colon is 105% (inactive).

Take `CCCCCCCCCCCCCCCCCCn1cc[n+](C)c1`: the growth with MOLT-4 leukemia was 16.8% (inactive) and 9.25% (active); in the experiment on SR leukemia, 4.33% (active) and 19% (inactive); with RPMI-8226 leukemia, 93.8% (inactive) and 75.6% (inactive); in the experiment on OVCAR-8 ovarian it was -20.2% (active) and -37.4% (active); in the experiment with OVCAR-5 ovarian, -61.5% (active) and -59.7% (active); in the experiment with OVCAR-4 ovarian, -19.3% (active) and -13.3% (active). In addition, the growth in the experiment with SK-OV-3 ovarian is 4.83% (active) and -9.16% (active); with IGROV1 ovarian, -43.9% (active) and -43.1% (active); in the experiment on OVCAR-3 ovarian, -48.7% (active) and -56.3% (active); in the experiment with HS 578T breast, -26.1% (active) and -37% (active); with NCI/ADR-RES ovarian, 20.9% (inactive) and -7.98% (active); with T-47D breast, 35.9% (inactive) and 17% (inactive). Moreover, the growth is -55.6% (active) and -55% (active) in the experiment with BT-549 breast; -56.4% (active) and -70.8% (active) with MDA-MB-435 melanoma; -45.2% (active) and -38.1% (active) with SW-620 colon; -33.8% (active) and 6.12% (active) in the experiment with MCF7 breast; -18.2% (active) and -51.5% (active) in the experiment on HCT-116 colon; -80.7% (active) and -80.9% (active) in the experiment with HCC-2998 colon.

As for `CCCCCCCCCCCCCCCCCC1OCC(COC(=O)O[C@@H](C(=O)O[C@H]2C[C@@]3(O)[C@@H](OC(=O)c4ccccc4)[C@@H]4[C@]5(OC(C)=O)CO[C@@H]5C[C@H](O)[C@@]4(C)C(=O)[C@H](OC(C)=O)C(=C2C)C3(C)C)[C@@H](NC(=O)c2ccccc2)c2ccccc2)O1` (stereo partly specified), the growth is 43.6% (inactive) in the experiment on MOLT-4 leukemia; 18% (inactive) in the experiment with SR leukemia; 4.08% (active) in the experiment on RPMI-8226 leukemia; 48.9% (inactive) in the experiment on OVCAR-8 ovarian; 55.5% (inactive) in the experiment on OVCAR-5 ovarian; 67.4% (inactive) in the experiment with OVCAR-4 ovarian. Moreover, the growth with SK-OV-3 ovarian was 49.5% (inactive); with IGROV1 ovarian it was 47.6% (inactive); in the experiment on OVCAR-3 ovarian, 15.7% (inactive); in the experiment with HS 578T breast it was 28.9% (inactive); in the experiment on NCI/ADR-RES ovarian it was 103% (inactive); in the experiment on T-47D breast it was 32.9% (inactive). Further, the growth with BT-549 breast is 58.8% (inactive); in the experiment on MDA-MB-435 melanoma it was -71.2% (active); in the experiment on SW-620 colon, 39.6% (inactive); in the experiment on MCF7 breast, 18.3% (inactive); in the experiment on HCT-116 colon, 18.2% (inactive); in the experiment with HCC-2998 colon, 32% (inactive). The growth in the experiment with KM12 colon was 14.3% (inactive).

The values are drawn from PubChem BioAssay (NCI).
